Broadly, the inhibition is the relative decrease from the control value, in per cent.

About 760 (69%) of roughly 1,100 compounds were called active. No rule for the calls is given here. So high a share suggests a set chosen from earlier hits. Some of the results follow.

The test can be described thus: M. tuberculosis growth inhibition, HTS (AID 1259417).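 Also: bacteria grown with compound for 5 days at 37 °C.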 Particulars: stronger effect = higher value, concentration not given here.
[1] abbreviates: M. tuberculosis DsRed fluorescence growth inhibition.
The mark [2] stands for this setting: M. tuberculosis growth inhibition.

In the case of `COC(=O)C(C)Sc1nnc(-c2ccc(Br)cc2)o1` (stereo not drawn), the inhibition by setting is: under setting [1], 71.1% (active); under setting [2], 95.8%.
For the molecule `CNc1nc(SC)nc2ccsc12`, the inhibition by setting is: under setting [1], 99.7% (active); under setting [2], 98.9%.
Regarding `O=C(NCCSc1c(-c2ccccc2)[nH]c2ccccc12)c1cc2ccccc2oc1=O`, the inhibition is -6.27% (inactive) under setting [1] and -5.81% under setting [2].
The corresponding values for `Cc1ccc(NC(=O)CC2COc3ccccc3O2)cc1Cl` (stereo not drawn) are 2.96% (inactive) and -10.1%.
The matching figures for `CCN(CC)c1ccc(NC(=S)NCc2ccc(Cl)cc2)cc1`: 72.5% (active) and 88.7%.
Regarding `COc1cc(OC)c(-c2nn3c(C4CCCCC4)nnc3s2)cc1OC`, the inhibition runs as follows: under setting [1], 3% (inactive); under setting [2], 4.48%.
As for `CCOC(=O)COc1c(Cl)cc(C=C(C#N)c2nc3ccc(OC)cc3[nH]2)cc1Cl`, the inhibition is 45.4% (active) under setting [1] and 50.3% under setting [2].
As for `CN(C)c1ccc(NC(=O)c2ccncc2)cc1`, the inhibition runs as follows: under setting [1], 98% (active); under setting [2], 100%.
The corresponding values for `COc1ccc(Cl)cc1NC(=O)CC12CC3CC(CC(C3)C1)C2` are 10.7% (inactive) and 2.06%.
Consider `Cc1cccc(OCC(O)CN2CCN(C(c3ccccc3)c3ccccc3)CC2)c1C` (stereo not drawn), for which the inhibition was -6.14% (inactive) under setting [1] and -29.9% under setting [2].
`CCOC(=O)COc1ccc2cc(-c3ccc(OC)c(OC)c3)c(=O)oc2c1`: the inhibition reads like this: under setting [1], 43.5% (active); under setting [2], 53.6%.
`CCOC(=O)CSc1nc(-c2ccccc2)ns1`: the inhibition was 51.6% (active) under setting [1] and 86.5% under setting [2].
For `Cc1ccc2oc(-c3cc(NC(=O)Cc4ccccc4)ccc3Cl)nc2c1`, the inhibition under setting [1] is 88% (active) and the inhibition under setting [2] was found to be 49.9%.
`COc1cccc(NC(=O)c2c(NC(=O)c3cccc(C)c3)sc3c2CCC3)c1`: the inhibition was -1.15% (inactive) under setting [1] and -10.7% under setting [2].
As to `O=C(Nc1nnc(-c2ccc(Cl)cc2)o1)c1ccc(Br)cc1`, the inhibition under setting [1] is 94.3% (active) and the inhibition under setting [2] was 95.3%.
For `Cc1cccc(OCCCn2cnc3cc(C)c(C)cc32)c1`, the inhibition reads like this: under setting [1], 88% (active); under setting [2], 97.5%.
On to `Cc1ccccc1OC(=O)c1sc2ccccc2c1Cl`, for which the inhibition under setting [1] is 25.5% (active) and the inhibition under setting [2] came to 64.7%.
For `Cc1ccc(-c2nnc(NC(=O)c3ccc(Cl)s3)o2)c(C)c1`, the inhibition by setting is: under setting [1], 86.1% (active); under setting [2], 75.4%.
As for `CCCCCCc1cc2cc(C(=O)NC)c(=N)oc2cc1O`, the inhibition reads like this: under setting [1], -2.33% (inactive); under setting [2], -16.9%.
For the molecule `Cc1ccc2c(c1)c(-c1ccccc1)c(-c1ccccc1)n2CC(O)CN1CCN(CCO)CC1` (stereo not drawn), the inhibition under setting [1] is 23.8% (inactive) and the inhibition under setting [2] was found to be 13.1%.
Take `Cc1cc(C)n(C(=O)c2ccc([N+](=O)[O-])cc2[N+](=O)[O-])n1`: the inhibition runs as follows: under setting [1], 0.918% (inactive); under setting [2], -7.93%.
`Cc1cc(N2CCCCC2)nc2ccc(NC(=O)c3ccc(Br)o3)cc12`: the inhibition under setting [1] is 0.712% (inactive) and the inhibition under setting [2] came to -27.2%.
Take `Cc1ccc(-n2c(=O)oc3ccc(Cl)cc3c2=O)cc1Cl`: the inhibition was 100% (active) under setting [1] and 101% under setting [2].
With `O=C1C(Cl)=C(Nc2ccccc2O)C(=O)N1c1ccc(Cl)c(Cl)c1`, the inhibition is 95.4% (active) under setting [1] and 94.6% under setting [2].
For the molecule `c1ccc(CN2CCN(c3nc(-c4ccccc4)nc(-n4ccnc4)n3)CC2)cc1`, the inhibition by setting is: under setting [1], 2.46% (inactive); under setting [2], -9.34%.
Take `CC(C)c1ccc(-c2csc(NC(=O)c3ccc4c(c3)OCCO4)n2)cc1`: the inhibition under setting [1] was -4.25% (inactive) and the inhibition under setting [2] amounted to -26.1%.
Take `COC(=O)COc1ccc2c(=O)c(-c3ccccc3OC)coc2c1`: the inhibition under setting [1] is 16.1% (active) and the inhibition under setting [2] turned out to be 38.3%.
As to `CCOC(=O)c1c(NC(=O)c2cc(-n3cnnc3)ccc2Cl)sc2c1CCCC2`, the inhibition runs as follows: under setting [1], 37.7% (active); under setting [2], 36.2%.
`COc1ccc(C)cc1NC(=O)c1ccc(Cc2ccc(C)cc2)o1`: the inhibition under setting [1] was 98.3% (active) and the inhibition under setting [2] amounted to 101%.
As for `O=C(Nc1ccc2c(c1)CCC2)c1ccc(Br)s1`, the inhibition by setting is: under setting [1], 25.5% (inactive); under setting [2], 10.7%.
With `COC(=O)COc1ccc(-c2ccccc2)cc1`, the inhibition is, setting by setting: under setting [1], 48.7% (active); under setting [2], 85.1%.
For the molecule `CCOc1cc(CNCc2ccccc2OCc2ccccc2)cc(Cl)c1OCC`, the inhibition under setting [1] is 9.66% (inactive) and the inhibition under setting [2] was -13.6%.
The matching figures for `Cc1cc(C(=O)Oc2ccc(Cc3ccccc3)cc2)ccc1[N+](=O)[O-]`: 41.1% (active) and 39.3%.
The corresponding values for `Cc1ccc(-c2ccc(C=CC(=O)c3ccco3)o2)cc1` are 9.38% (inactive) and 20.8%.
Regarding `Cc1cc(C)c2c(c1)c(-c1ccccc1)c(-c1ccccc1)n2CC(O)CN1CCN(CCO)CC1` (stereo not drawn), the inhibition reads like this: under setting [1], 48.4% (active); under setting [2], 39.3%.
`COc1ccc(CCNC(=S)N2CCN(CC=Cc3ccccc3)CC2)cc1OC`: the inhibition under setting [1] was 20.3% (inactive) and the inhibition under setting [2] is 12.5%.
For the molecule `O=C(Nc1nc(-c2ccccc2)c(-c2ccccc2)o1)c1ccc(F)cc1`, the inhibition was 93.6% (active) under setting [1] and 93.3% under setting [2].
The matching figures for `COC(C)(C)C#CC(=O)c1cccc2ccccc12`: 100% (active) and 98.9%.
On to `O=C(Nc1nnc(-c2ccc(Cl)cc2)o1)c1ccco1`, for which the inhibition under setting [1] was 20% (active) and the inhibition under setting [2] came to 48.4%.
Turning to `COC(=O)C(C)Oc1ccc2cc(-c3ccc(OC)cc3)c(=O)oc2c1` (stereo not drawn), the inhibition under setting [1] was 66.3% (active) and the inhibition under setting [2] was determined as 96.3%.
On to `O=C(Nc1nnc(-c2cc(Cl)ccc2Cl)o1)c1ccc(Cl)cc1Cl`, for which the inhibition by setting is: under setting [1], 11.8% (inactive); under setting [2], 9.57%.
In the case of `CC1CCN(C(=S)NC(=O)c2ccc(Cl)cc2)CC1`, the inhibition runs as follows: under setting [1], 24.6% (active); under setting [2], 49.7%.
Take `c1ccc(OCc2nn3c(-c4n[nH]c5c4CCC5)nnc3s2)cc1`: the inhibition by setting is: under setting [1], 99.1% (active); under setting [2], 99.6%.
The corresponding values for `O=C(NCCc1ccc(F)cc1)NC12CC3CC(CC(C3)C1)C2` are 100% (active) and 96.2%.

These data come from PubChem BioAssay AID1259417 (TB Discovery Research, Infectious Disease Research Institute, 2018).
